# Measured values taken from PubChem BioAssay AID594 (National Center for Advancing Translational Sciences (NCATS), 2007).
# In all, about 59,000 compounds went through this assay and about 30 (0.05%) were called active. The sample holds actives, similar compounds and a random draw of the others, so the mix is not that of the screen. Cut-off read from the data, not from the text of the source: active = max dye-equivalent concentration above about 11 nM; inconclusive = between about 1.1 nM and that limit; inactive = weaker than that.
# Assay: qHTS Assay for Spectroscopic Profiling in Rhodamine Spectral Region
# Details: Rhodamine-region fluorescence, 547/598 nm, Tris buffer; active compounds read high
# Source text: NIH Molecular Libraries Screening Centers Network [MLSCN] NIH Chemical Genomics Center [NCGC] […] Occasionally, the artifactual effect may originate from the compound#s own spectral or other biophysical properties which generally tend to track its assay concentration. Pre-screening/profiling the library with respect to the compounds# spectral properties should help one exclude false positives early on. While the most informative fluorescent profiling data set is obtained by performing a full excitation and emission scan of each well by using a monochromator-based plate reader, such an approach is practical only on a very limited scale as scanning each well requires long time. An alternative approach, applied here, is to perform plate reader scans using selected excitation and emission wavelength pairs to generate a multidimensional relational database that correlates compound concentration and the respective relative fluorescence intensity at a given wavelength set. A standard curve of rhodamine present on each plate as six-point concentration series, was used to compute a normalized fluorescence response, termed dye-equivalent concentration, for each compound at each concentration.
# NCGC Assay Protocol Summary: Buffer: 100 mM Tris buffer, pH 8.0 Dye standard plate: The wells in columns 1 through 4 of a Kalypsys polypropylene 1536-well compound plate were filled with standard solutions of fluorophore corresponding to the spectral region of interest. Solutions of rhodamine were placed in the following wells: E1, F1: 3 mM, E2, F2: 300 uM, E3, F3: 30 uM, E4, F4: zero (DMSO), G1, H1: 3 uM, G2, H2: […], G3, H3: 300 nM, G4, H4: zero (DMSO). Assay Steps: Six uL of buffer were dispensed to 1536-well Greiner black plates. Compounds and dye standards (23 nL) were transferred via Kalypsys PinTool. The plates were incubated for 15 min at room temperature, and then read on ViewLux (Perkin-Elmer) High-throughput CCD imager using 547 nm and 598 nm excitation and emission filter set. Keywords: NIH Roadmap, MLSCN, MLI, MLSMR, qHTS, NCGC, Rhodamine , Fluorescent Profiling.
row,Compound,max dye-equivalent concentration
1,C=C(Br)CN1CCN(CC(=C)Br)CC1,inactive
2,O=C(Nc1ccc2c(c1)OCCO2)C1CCCN(c2ncccn2)C1 (stereo unspecified),inactive
3,CCCC(=O)Nc1nnc(CC(=O)OCC)s1,inactive
4,O=C(CN1CCN(S(=O)(=O)/C=C/c2ccccc2)CC1)NC(=O)NCc1ccco1,inactive
5,Cc1ccc2nc(CC(=O)c3ccc4ccccc4c3)c(=O)[nH]c2c1,inactive
6,COc1ccc(N=Cc2c(O)[nH]c3ccccc23)cc1OC,inactive
7,O=C(Nc1c(-c2ccccc2)nc2c(Br)cc(Br)cn12)c1ccco1,inactive
8,C=CCc1cccc2cc(C(=O)N3CCN(C(=O)OCC)CC3)c(=O)oc12,inactive
9,C[C@H](CCC(=O)O)[C@H]1CC[C@@H]2[C@H]3CC[C@H]4C[C@H](O)CC[C@@]4(C)[C@@H]3CC[C@@]21C,inactive
10,O=C(O)c1c(Br)c(Br)c(Br)c(Br)c1C1c2ccc(O)cc2Oc2cc(O)ccc21,11 nM (active)
11,O=C(CSc1nnc(-c2ccc(NS(=O)(=O)c3ccccc3)cc2)o1)NCC1CCCO1 (stereo unspecified),inactive
12,Cc1ccc(C)c(S(=O)(=O)N2CC(=O)Nc3ccccc32)c1,inactive
13,O=S(=O)(NCc1cccnc1)c1ccc(Br)s1,inactive
14,Cc1cc(=O)n2nc(N3CCCC3C(=O)NCCCN3CC(C)CC(C)C3)sc2n1 (stereo unspecified),inactive
15,OCCCNC(c1ccccc1)c1ccc(O)cc1 (stereo unspecified),inactive
16,Cc1cc(N2CCCC2=O)cc(C)c1S(N)(=O)=O,inactive
17,CCCn1c(SCC(=O)Nc2cccc(C(=O)OCC)c2)nnc1-c1ccoc1C,inactive
18,CN1CCN(c2ncc3nc(-c4ccc(Cl)cc4)c(=O)n(-c4ccccc4)c3n2)CC1,inactive
19,CCCC1CC(C)(C(=O)Cn2[nH]c(=O)ccc2=O)OC1=O (stereo unspecified),inactive
20,CS(=O)(=O)N1CCC2(CC1)CN(c1ccncc1)C2,inactive
21,COC(=O)CN(c1cccc(C(C)=O)c1)S(C)(=O)=O,inactive
22,O=C(CCCC(=O)N(CC(=O)NC1CCCC1)Cc1ccccc1Cl)Nc1ccccn1,inactive
23,COc1ccc(S(=O)(=O)N2CCCC(C(=O)Nc3ccc(NC(=O)c4ccccn4)cc3)C2)cc1 (stereo unspecified),inactive

row,Compound,max dye-equivalent concentration
1,Cc1nc2cc(-c3ccc(F)cc3)nn2c(N2CCOCC2)c1C,inactive
2,CCOC(=O)N1CCN(S(=O)(=O)c2cc(Br)cc3c2N(C(=O)C2CC2)CC3)CC1,inactive
3,CC1CCCN(C(=O)Cn2c(=O)oc3ccccc32)C1 (stereo unspecified),inactive
4,O=C(CCn1c(=O)oc2ccccc21)Nc1ccon1,inactive
5,O=C(Nc1ccon1)c1sc2ccccc2c1Cl,inactive
6,Cc1ccc(-n2nc3c(c2NC(=O)c2ccc4c(c2)OCO4)CSC3)c(C)c1,inactive
7,COc1ccc(C(CNC(=O)c2cccnc2SC)N2CCOCC2)cc1 (stereo unspecified),inactive
8,O=C(COc1ccc(F)cc1)N(CC1=CCS(=O)(=O)C1)c1ccccc1,inactive
9,CC(=O)c1cccc(NC(=O)N2CCCC2C(=O)NCCC(C)C)c1 (stereo unspecified),inactive
10,CC1Cc2ccccc2N1C(=O)CSc1nc2ccccc2o1 (stereo unspecified),inactive
11,COc1ccc(Cl)cc1S(=O)(=O)N1CCN(CC(=O)C(C)(C)C)CC1,inactive
12,COCCn1c(=O)c(CCc2ccccc2)nc2cnc(N3CCNCC3)nc21,inactive
13,CCOC(=O)C1=C(CNC2CCCCC2)NC(=O)NC1c1cc(C)ccc1C (stereo unspecified),inactive
14,COCCOC(=O)C1=C(C)Nc2nc(C)nn2C1c1ccccc1 (stereo unspecified),inactive
15,C/C(O)=C\c1nc(=O)c2c(C)cc(C)nc2n1-c1ccccc1,inactive
16,COc1ccc(CC(=O)n2nc(-c3cccnc3)nc2N)cc1,inactive
17,Nc1nnnn1/N=C/c1cccs1,inactive
18,Cc1cc2nc(-c3ccc(NC(=O)c4cccnc4)cc3)oc2cc1C,inactive
19,Nc1nc(N)c2[nH]c(CNc3ccc(C(=O)O)cc3)nc2n1,inactive
20,O=C(C1CCC(C(=O)N2CCCC2)CC1)N1CCCC1 (stereo unspecified),inactive
21,CCOc1nc(-c2ccc(OC)cc2)ccc1-c1noc(-c2cc(OC)c(OC)c(OC)c2)n1,inactive
22,O=C(CN(CC1CCCO1)C(=O)CNS(=O)(=O)c1ccccc1)NCc1ccccc1 (stereo unspecified),inactive
23,Cc1ccc(CN2C(=O)CCC2C(=O)NCCCN2CCCCC2C)cc1 (stereo unspecified),inactive

row,Compound,max dye-equivalent concentration
1,Cc1noc(C)c1-c1cc(NCc2cccnc2)ncn1,inactive
2,Cc1cc(=O)oc(C)c1C(=O)NC1CC(C)(C)NC(C)(C)C1,inactive
3,Cc1ccc(CC2CC(=O)N(c3ccc4c(c3)OCCO4)C2=O)cc1 (stereo unspecified),inactive
4,C[C@H](NC(=O)OC(C)(C)C)c1nnc(SCC(=O)Nc2ccc(Br)cc2)o1,inactive
5,O=C(COC(=O)c1ccc2c(c1)OCCO2)NCc1ccccc1,inactive
6,CCOC(=O)c1c(C)c(C(=O)NCCc2ccc(S(N)(=O)=O)cc2)c(C)n1CC,inactive
7,O=C(O)[C@@H]1CCCN1c1ncnc2sc3c(c12)CCC3,inactive
8,COc1ccc2c(c1)CCc1c(C(=O)N3CCCC3)noc1-2,inactive
9,O=C(c1cc(C(F)(F)F)cc(C(F)(F)F)c1)N1CCC2(CCCN(c3ccccn3)C2)CC1,inactive
10,Cc1ccc(C)c(NC(=O)C2CCCN2C(=O)OC(C)(C)C)c1 (stereo unspecified),inactive
11,CC(=O)OCc1cc2cc(C)ccc2[nH]c1=O,inactive
12,COc1ccc(S(=O)(=O)N2CCCC2)c(C)c1C,inactive
13,COc1ccc(CCNC(=O)c2cc3sccc3n2C)cc1OC,inactive
14,COc1ccc(CCNC(=O)CN2CCC(n3nnc4cc(F)ccc43)CC2)cc1OC,inactive
15,CCN(CC)c1ccc2cc(C(=O)O)c(=O)oc2c1,inactive
16,Cc1nc2ccc(S(=O)(=O)NCC(=O)NCCN3CCCCC3C)cc2s1 (stereo unspecified),inactive
17,O=C(NCc1ccccc1)C1C(=O)N(Cc2ccccc2)C(=O)C1C1(O)CCCC1 (stereo unspecified),inactive
18,C/C(=C(\C#N)C(=O)NCCCN1CCOCC1)N(C)C,inactive
19,CCCCc1nccn1CCn1ccnc1CCCC,inactive
20,C[C@]1(O)CC[C@H]2[C@H]3CC=C4N5CCN=C5CC[C@@]4(C)[C@H]3CC[C@@]21C,inactive
21,Cc1ccc(C(=O)Nc2ccccc2C(=O)NC2CCCCC2)cc1S(=O)(=O)N1CCOCC1,inactive
22,CCOc1ccccc1/C=c1\sc2nc(-c3ccco3)nn2c1=O,inactive
23,CCn1c(NCCc2ccc(OC)c(OC)c2)nc2c1c(=O)n(C)c(=O)n2C,inactive

row,Compound,max dye-equivalent concentration
1,O=C(O)CCC(=O)Nc1ccc(N2CCOCC2)cc1,inactive
2,COc1ccc(CC(=O)Nc2nc3n(n2)C(c2ccccc2)CC(=O)N3)cc1OC (stereo unspecified),inactive
3,Cc1ccccc1N1CC(c2nc3ccccc3[nH]2)CC1=O (stereo unspecified),inactive
4,O=S(=O)(c1ccc(Sc2nnc3ccccn23)nc1)N1CCOCC1,inactive
5,Cc1cccc(OCc2nnc(SCc3nc4cc(C(F)(F)F)ccc4c(=O)[nH]3)o2)c1,inactive
6,CCOc1ccc(-c2cn(S(=O)(=O)c3cccc4nsnc34)nc2N)cc1,inactive
7,Cc1ccc(NC(=O)Cn2nc(C)c3ccccc3c2=O)c(C)c1,inactive
8,COc1ccc(-c2cc3ccc(OCc4nn[nH]n4)cc3oc2=O)cc1,inactive
9,O=C(NCc1ccco1)c1sc2cccc(F)c2c1Cl,inactive
10,Cn1c(SCC(=O)Nc2cccc(O)c2)nnc1-c1ccc(S(=O)(=O)N2CCOCC2)cc1,inactive
11,O=C(Nc1ccccc1)Nc1ccccc1C(=O)NCc1ccco1,inactive
12,O=C1CCCc2c1[nH]c1ccc(Br)cc21,inactive
13,CCC(C)(C)n1nnnc1C(c1cccs1)N1CCN(c2nc3ccccc3s2)CC1 (stereo unspecified),inactive
14,CN(CC(=O)NC1CCCCC1)S(=O)(=O)c1ccc(Br)s1,inactive
15,O=C(OCC(O)C(O)COC(=O)c1ccccc1)c1ccccc1 (stereo unspecified),inactive
16,Cc1cc(Cl)ccc1OCC(=O)Oc1c(Cl)c(Cl)c(Cl)c(Cl)c1Cl,inactive
17,COc1ccc(C)cc1NC(=O)CSc1nc(SC)ns1,inactive
18,CC(C)NC(=O)N1CC[C@@]2(CCCN(C(=O)c3cccc(F)c3)C2)C1,inactive
19,COCCn1c(=O)c(-c2cccs2)nc2cncnc21,inactive
20,CCN(CC)c1ccc(C(=O)OCC(=O)c2ccco2)cc1,inactive
21,CC(=O)c1ccc(-n2nnnc2SCC(=O)N2CCN(C(=O)c3ccco3)CC2)cc1,inactive
22,CC1(C)CC(O)C(CCC(O)c2ccccc2)C(C)(C)N1 (stereo unspecified),inactive
23,COc1cc(OC)c(C(=O)Nc2ccc(N(C)C)cc2)cc1OC,inactive

row,Compound,max dye-equivalent concentration
1,Cc1ccccc1NC(=O)c1cc(S(=O)(=O)N2CCOCC2)cs1,inactive
2,CC1(C)Cc2c(C#N)c(SCc3nc4ccccc4[nH]3)nc(N3CCOCC3)c2CO1,inactive
3,COC(=O)NC1(C(F)(F)F)NC(=O)N(C2CCCCC2)C1=O (stereo unspecified),inactive
4,CCOCCN(C=O)c1cccc(OC)c1,inactive
5,COc1cc(C2C(C(=O)c3sc(C)nc3C)=C(O)C(=O)N2CCN(C)C)cc(OC)c1OC (stereo unspecified),inactive
6,CCN(CC)CCNC(=O)C1c2ccccc2C(=O)N(C)C1c1cn(C)c2ccccc12 (stereo unspecified),inactive
7,O=C(Nc1ccc(NC(=O)c2cccs2)cn1)c1ccco1,inactive
8,CCc1cccc2c3c([nH]c12)C(CC)(CC(=O)O)OCC3 (stereo unspecified),inactive
9,COCCNC(=O)CN(C(=O)CCC(=O)Nc1cc(C)on1)c1ccc(C)cc1C,inactive
10,CCO/C([O-])=N/c1c[n+](N2CCOCC2)no1,inactive
11,Brc1ccc(Nc2c3c(nc4ncnn24)CCC3)cc1,inactive
12,CCOc1ccc(CN(Cc2ccco2)C(c2cccs2)c2nnnn2C(C)(C)C)cc1 (stereo unspecified),inactive
13,Cn1c(=O)cc(OCCCC(=O)N2CCN(Cc3ccc4c(c3)OCO4)CC2)c2ccccc21,inactive
14,C/C(=N\O)C1(C)N(O)C(C)(C)C(c2ccc(Br)cc2)=[N+]1[O-] (stereo unspecified),inactive
15,Cc1ccc2c(c1)c1ncn(CCC3=CCCCC3)c(=O)c1n2C,inactive
16,CCOC(=O)c1sc(NC(=O)CSc2nnc(-c3ccco3)o2)c(C(=O)OCC)c1C,inactive
17,NC(=O)CSc1oc(-c2cccs2)nc1S(=O)(=O)c1ccccc1,inactive
18,CC1CCCC(NC(=O)CN2CCN(Cc3ccc(Cl)cc3)C2=O)C1C (stereo unspecified),inactive
19,CNC(=O)c1cc2c(ccc3ccccc32)oc1=N,inactive
